Only some compounds are listed: those with a hit (about 12% of all), similar ones and a draw of the others.
RORg inh – qHTS for inhibitors of ROR gamma transcriptional activity | Nuclear receptor ROR-gamma (Mus musculus), P51450 | Drosophila S2 Gal4-RORgamma UAS-luciferase reporter, 20 h | Potency, µM (doses to about 53.6 µM), for the others: at the top dose activity change, negative = inhibition, actives largely listed as inhibitors | hit rate 5.4% among 310,000; further: nearly all actives have a fitted effect of over 60% in size
Target sequence (P51450 whole entry, looked up, the tested form may be a part): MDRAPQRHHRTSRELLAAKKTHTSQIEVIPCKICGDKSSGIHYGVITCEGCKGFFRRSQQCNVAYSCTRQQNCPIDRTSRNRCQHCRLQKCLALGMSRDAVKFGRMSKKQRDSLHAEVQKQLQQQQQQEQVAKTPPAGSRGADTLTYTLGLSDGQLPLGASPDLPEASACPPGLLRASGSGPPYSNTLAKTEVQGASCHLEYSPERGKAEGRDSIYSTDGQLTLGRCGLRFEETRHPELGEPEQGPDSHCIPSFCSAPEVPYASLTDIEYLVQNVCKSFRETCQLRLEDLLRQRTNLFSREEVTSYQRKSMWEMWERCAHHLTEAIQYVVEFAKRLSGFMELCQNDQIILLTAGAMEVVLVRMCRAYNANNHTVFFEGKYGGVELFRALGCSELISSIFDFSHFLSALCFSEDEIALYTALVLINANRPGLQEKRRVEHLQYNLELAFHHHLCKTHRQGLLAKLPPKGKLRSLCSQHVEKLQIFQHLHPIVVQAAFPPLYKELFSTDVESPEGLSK
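Schneider cells (Drosophila), stable Gal4 DBD–ROR gamma + UAS-luc; 1 hr cmpd preincubation; Cu2+ induction 700 uM final; 20 hr ambient; luminescence.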
ALDH1A1 inh – qHTS Assay for Inhibitors of Aldehyde Dehydrogenase 1 (ALDH1A1); Purified ALDH1A1, NADH fluorescence, propionaldehyde substrate; AID 1030, 2008; Potency, µM (series often up to 75.3 µM), without a hit: at the top dose activity, negative = inhibition, usual class: inhibitors; hit rate 7.3% among 220,000; Aldehyde dehydrogenase 1A1 (Homo sapiens), P00352; active means well fitted inhibition curve with a large enough effect, not every such curve was filed as active; inconclusive means small, poorly fitted or top-dose-only effect, or another doubt; inactive means no such curve, though single readings can be large or run the other way;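 further: plate controls were no enzyme wells and a reference inhibitor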
PLK1 PBD inh – qHTS for Inhibitors of PLK1-PDB (polo-like kinase 1 - polo-box domain): Primary Screen | Serine/threonine-protein kinase PLK1 (Homo sapiens), P53350 | Plk1 PBD binding of FITC phosphopeptide, fluorescence polarization | Potency, µM, for inactives: max response, negative = inhibition, actives largely listed as inhibitors | hit rate 2.8% among 360,000 | AID 720504, 2013; further: series mostly up to about 57 µM; nearly all actives have a fitted effect of over 65% in size
Gal4-VP16 FLuc – VP16 counterscreen qHTS for inhibitors of ROR gamma transcriptional activity | hit rate 3.5% among 310,000 | Drosophila S2 Gal4-VP16 UAS-luciferase, luminescence, 20 h | Potency, µM (top dose mostly 53.6 µM), for inactives: top-dose activity, negative = inhibition, most hits filed as inhibitors;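 further: Gal4-VP16 expression switched on by copper sulfate through the metallothionein promoter; nearly all actives have a fitted effect of over 50% in size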
Sfp PPTase inh – qHTS Assay for Inhibitors of Bacillus subtilis Sfp phosphopantetheinyl transferase (PPTase); 4'-phosphopantetheinyl transferase ffp (Bacillus subtilis), Q9F4F7; Biochemical Sfp PPTase activity, qHTS; Potency, µM, for inactives: largest response in the series, negative = inhibition, usual class: inhibitors; hit rate 3.5% among 310,000;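 further: the enzyme is Sfp with the accession as filed and its product quenches rhodamine fluorescence; 0% = enzyme reaction without inhibitor and -100% = no enzyme wells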
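Sfp 15 nM + cpd, 15 min RT; start w/ rhodamine-CoA 5 uM, BHQ-2-YbbR 12.5 uM (final); 50 mM Hepes pH 7.6, 10 mM MgCl2, 0.01% NP-40, 0.01% BSA; read 525/598 nm at 0 and 30 min.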
* hit, by the source's call; ? = inconclusive; / = not tested or not shown; [ ] = remark or other dose. Unless noted, the call rests on the fitted dose curve; in most records, active means well fitted curve in the direction sought with a large enough effect; inconclusive means small, poorly fitted or top-dose-only effect, or another doubt; inactive means no such curve, though single readings can be large; an effect the other way counts as inactive or inconclusive. Unless noted, on the % scale 0 is the no-effect control and ±100 the full control effect; potency means the concentration at half of the fitted maximal effect.

SMILES | RORg inh | ALDH1A1 inh | PLK1 PBD inh | Gal4-VP16 FLuc | Sfp PPTase inh
O=C(CSc1ncccc1C(=O)O)c1cccc(C(F)(F)F)c1 | 7% | ? | -8% | 2% | -11%
Cc1cccc(NC(=O)CNC(=O)[C@H]2O[C@@H](n3ccc(=O)[nH]c3=O)[C@H](O)[C@@H]2O)c1C | / | / | -6% | / | /
CC(NC(=O)COc1ccccc1-c1ccccc1)c1ccccc1 (configuration not stated) | -8%[10 µM] | -2% | 6% | -13% | ?
COc1ccccc1N1CCN(S(=O)(=O)c2c(C(=O)N3CCOCC3)c(C)n(C)c2C)CC1 | -15% | / | 3.4µM* | 1% | 12%
CC(C)Cc1ccc(-c2cc3nc(NCCCn4ccnc4)ccn3n2)cc1 | / | / | 6% | / | /
Cc1oc2cc3oc(=O)c(CCC(=O)NCc4ccccn4)c(C)c3cc2c1C | 6.3µM* | / | -4% | ? | 23%
CCNC(=S)N/N=C(\C)c1cccc([N+](=O)[O-])c1 | 4µM* | 1% | -27% | 4.5µM* | -7%
O=[N+]([O-])c1cc([N+](=O)[O-])c2nonc2c1Nc1ccccc1O | -18% | / | -3% | -9% | ?
CC1(C)C(c2ccccn2)=[N+]([O-])C(C)(C)N1O | 3% | 1% | -11% | 6% | 3%
C=CCC(NC(=O)N(C)C)(C(=O)OC)C(C)O (configuration not stated) | / | / | 1% | / | /
Cc1ccccc1C(=O)OCCN(C)Cc1ccccc1 | 11% | -5% | -9% | 19% | 6%
O=C(Nc1ccc(F)c(Cl)c1)c1ccc2sc([C@@H]3O[C@H](CO)[C@H](O)[C@H](O)[C@H]3O)nc2c1 | / | / | -2% | / | /
CC1(C)OC(c2ccccc2)=C/C(=C/C=Nc2ccccc2)O1 | -11% | 4.5µM* | -3% | 31% | 2%
Cc1ccc(C)n1-c1ccccc1N | 14µM* | 2% | / | 13µM* | -2%
COC(=O)/C=C/S(=O)(=O)c1ccc(NC(C)=O)cc1 | 5µM* | 0.32µM* | -10% | 5µM* | ?
CCOc1ccc(NC(=O)CCS(=O)(=O)c2ccc3c(c2)CCCN3C(C)=O)cc1 | -3% | 19µM* | -14% | -3% | 14%
Cc1cc(=O)oc2cc(OCC(=O)N3CCCc4ccccc43)ccc12 | -1% | 22µM* | 0% | -24% | 6%
CCCC(=O)Nc1ccc(-c2nc3cc(C)ccc3o2)cc1 | 4µM* | ? | ? | 2.8µM* | -5%
CCCCn1c(N)c(N(CCC(C)C)C(=O)C2CC(=O)N(c3ccc4c(c3)OCCO4)C2)c(=O)[nH]c1=O (configuration not stated) | -18% | / | 12µM* | 0% | 11%
CCOC(=O)c1ccc(NC(=O)c2nc[nH]c2C(=O)N2CCN(c3ccccc3)CC2)cc1 | ? | / | -2% | ? | 11%
C[C@H](NCCN(C)C)[C@@H]1CCC2C3CCc4cc(O)ccc4[C@H]3CCC21C (some centres not stated) | / | 8%[13.5 µM] | / | / | /
Cn1nnc(NC(=S)NC(=O)c2cccc3c(Cl)cccc23)n1 | 0.89µM* | / | -23% | 2.8µM* | -10%
S=c1[nH]nc(-c2ccco2)n1/N=C/c1ccc(Cl)c(Cl)c1 | 5.6µM* | ? | 9.5µM* | 5.6µM* | -9%
CC1=CC(=O)C(C(C)C)=C/C1=N/OS(=O)(=O)c1ccccc1 | 2.8µM* | / | -17% | 2µM* | -27%
Cc1nn(-c2ccccc2)c(N)c1N=Nc1cccnc1 | 1% | -7% | -1% | 7% | 11%
SMILES | RORg inh | ALDH1A1 inh | PLK1 PBD inh | Gal4-VP16 FLuc | Sfp PPTase inh
CCc1nc2c(OCc3ccc(C#N)cc3)cccn2c1N(C)C(=O)c1cccs1 | / | / | 0% | / | /
CCOC(=O)c1c(C)[nH]c(C(=O)N/N=C/c2ccc(OC)c(OC)c2)c1C | -34% | / | -1% | -7% | 14%
CC(C)c1cc(CN2C(C)COCC2C)cc(C(C)C)c1O (configuration not stated) | / | / | -12% | / | /
Cc1cccc(S(=O)(=O)NC(=O)C2(C)CCN2C(=O)c2sccc2C)c1 (configuration not stated) | / | / | -6% | / | /
Cc1ccc(OCCn2c(NC(=O)c3ccco3)nc3ccccc32)cc1 | 1.6µM* | -6% | -1% | 2µM* | 11%
COc1ccc(C(O)C2=CCCC2=O)cc1 (configuration not stated) | 13% | -5% | / | -9% | -16%
Cn1c(-c2c(N)n(CCCc3ccccc3)c3nc4ccccc4nc23)nc2ccccc21 | 0.79µM* | ? | -2% | 2.8µM* | 18%
CC(=O)OC[C@@H]1O[C@@H](O/N=C2/C[C@@H](O)[C@@H](O)[C@@H]3[C@@H]4C(=O)N(C5CCCCC5)C(=O)[C@H]4CC[C@H]23)[C@H](OC(C)=O)[C@H](OC(C)=O)[C@@H]1OC(C)=O | -15%[10 µM] | -11%[13.5 µM] | / | 1%[10 µM] | -11%
COc1ccc(/C=N/N2C(=O)C3C4C=CC(CC4)C3C2=O)c(OC)c1 (configuration not stated) | 31% | 2.2µM* | 2% | -7% | 18%
Cc1cccnc1NC(=S)Nc1ccc(Br)cc1Cl | 2.5µM* | ? | -19% | 7.1µM* | 20µM*
COc1ccc(C2=Nc3ccccc3N(C(=O)c3ccc(C(F)(F)F)cc3)C2C(=O)NCc2ccccc2)cc1 (configuration not stated) | / | / | -13% | / | /
CCC(=O)Nc1ccccc1C(=O)OCC(=O)c1ccc2ccccc2c1 | ? | -4% | -10% | 20% | ?
Oc1c(Cl)cc(Cl)cc1/C=C/c1ccc2cccc(O)c2n1 | 2.5µM* | 3% | 35% | 7.1µM* | 13%
CCCCNC(=O)C(CC)Sc1nc2sc(C(=O)OC)c(C)c2c(=O)n1N (configuration not stated) | -17% | ? | -16% | -10% | 50µM*
CCn1c(=O)cc(OCC(=O)NCCc2cccc(C)c2)c2ccccc21 | -42% | -11% | 0% | 4%[10 µM] | 79µM*
O=C(Nc1ccccc1)Nc1nnc([C@@H]2C[C@H](O)[C@@H](CO)O2)s1 | / | / | -10% | / | /
c1ccc(Cc2nn3c(-c4ccncc4)nnc3s2)cc1 | 20% | 22µM* | 24µM* | 6% | ?
COc1ccccc1N1CCN(C(=O)c2ccc(Cl)c(S(=O)(=O)NCc3ccco3)c2)CC1 | 6% | -15% | 1% | 4% | 14%
COc1ccc(C(=O)CC(=O)C(=O)NCCc2cccc(C)c2)cc1 | -2%[10 µM] | 2.2µM* | -22% | ? | 12%
O=c1cc(Nc2ccc3c(c2)OCCO3)[nH]c(=O)n1-c1ccc(Cl)cc1 | 35% | 6% | -3% | -2% | 11%
CCOc1ccc(NC(=S)N2CCCN(Cc3cccc(Cl)c3)C2)cc1 | ? | -1% | -3% | 5% | 12%

Screens: PubChem, National Center for Advancing Translational Sciences (NCATS)
